Reference: the supplement of paper PMC3334620
Over roughly 33,000 sequences, “E-score (-0.5 to 0.5)” has its median near -0.012; the highest 2% begin near 0.29. The sample as a whole holds a higher share of the highest values than the screen did.

Each sequence was assayed against T1, Ybr033w (UniProt P38073) (assay: PBM E-score (8-mer binding enrichment) (E-score (-0.5 to 0.5)); higher = stronger / more preferred TF binding). Conditions: protein concentration: 200 nM; construct: GST-full length.
T1 sequence: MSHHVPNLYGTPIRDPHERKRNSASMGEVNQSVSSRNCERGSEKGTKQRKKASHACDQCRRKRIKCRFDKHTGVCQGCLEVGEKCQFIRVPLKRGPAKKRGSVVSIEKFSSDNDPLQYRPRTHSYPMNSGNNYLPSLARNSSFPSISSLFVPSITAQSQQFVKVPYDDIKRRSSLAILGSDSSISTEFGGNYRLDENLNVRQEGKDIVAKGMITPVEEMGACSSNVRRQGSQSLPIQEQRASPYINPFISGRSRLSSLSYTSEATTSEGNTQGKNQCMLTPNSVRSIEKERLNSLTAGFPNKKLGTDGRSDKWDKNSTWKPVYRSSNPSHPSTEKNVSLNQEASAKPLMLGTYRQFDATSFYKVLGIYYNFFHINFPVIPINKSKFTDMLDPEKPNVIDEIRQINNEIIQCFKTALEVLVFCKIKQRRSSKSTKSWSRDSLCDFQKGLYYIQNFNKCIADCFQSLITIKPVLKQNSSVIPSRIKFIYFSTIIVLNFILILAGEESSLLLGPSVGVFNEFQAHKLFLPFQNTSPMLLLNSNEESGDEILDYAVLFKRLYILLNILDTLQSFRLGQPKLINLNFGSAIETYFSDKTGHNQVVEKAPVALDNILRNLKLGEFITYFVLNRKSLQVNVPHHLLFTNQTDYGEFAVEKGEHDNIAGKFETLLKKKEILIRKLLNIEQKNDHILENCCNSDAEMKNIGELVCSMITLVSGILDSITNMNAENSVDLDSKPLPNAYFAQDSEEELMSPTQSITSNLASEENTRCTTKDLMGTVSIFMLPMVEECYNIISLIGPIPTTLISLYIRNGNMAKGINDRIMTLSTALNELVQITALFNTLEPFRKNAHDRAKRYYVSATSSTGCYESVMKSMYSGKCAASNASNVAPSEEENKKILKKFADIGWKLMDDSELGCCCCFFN
Experimental: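 Universal 'all 10-mer' protein binding microarrays (Agilent AMADID 015681) probed with GST-tagged S. cerevisiae TFs (full-length or DBD) made by in vitro transcription/translation (PURExpress), about 100-200 nM. Bound TF was detected with fluorescent anti-GST. Each ungapped 8-mer (which stands for itself and its reverse complement) is scored by the PBM enrichment score (E-score), a modified Wilcoxon-Mann-Whitney statistic from -0.5 to +0.5, computed with the Universal PBM Analysis Suite. Scale: above 0.35 generally sequence-specific binding.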

Sequence | PBM E-score
AAAAATGA | 0.233
CTAATTCC | 0.0934
CAGCATAG | -0.0334
AAACTCAT | 0.274
TCAAGAGA | 0.0989
ACTATCCC | -0.24
AGCAGGAA | 0.0849
GATGCTCA | -0.113
ACAAAAAA | 0.18
CAATTTAA | 0.27
GCTATATA | 0.194
AACATCAA | 0.319
AGGTAGAC | -0.212
AGGTGTAC | 0.0056
TGAGGACA | 0.00432
AGCTCTGC | -0.255
AACAAAAT | 0.291
AAGATAAG | 0.0844
AGTAATTG | 0.129
ACAAAAAC | 0.243
AGCTTACT | 0.0872
CAACATCC | -0.07
GTACCACA | 0.121
TAGTTGAA | 0.307
TTGGGAAA | 0.294

Sequence | PBM E-score
CCTCCTAC | -0.107
GATCTTGC | 0.0857
AATATGAG | 0.245
ATGGCAAG | -0.0226
CAGATTAG | -0.134
AGAATAAT | 0.163
ACTATATC | 0.229
CATAAATA | 0.169
AAGCAACA | 0.117
CCGCGTGC | -0.231
GCGCGATA | 0.181
GTATATTA | 0.257
GATTAAAA | 0.311
ACGGGTGG | -0.171
AGGCAAAA | 0.222
ATAATCCG | 0.383
GTTCGAGA | -0.0752
CAAGATTA | 0.185
CTATTTAA | 0.022
TAATAAAA | 0.365
GATAAATA | 0.4
CGGCTCAA | 0.103
ATGCACGA | -0.021
AGGCAACT | 0.174
ACATATTA | 0.349

Sequence | PBM E-score
CTAATAGA | 0.06
CACGACAA | -0.0495
CGTTCTTC | 0.0897
CAGTTAAA | 0.192
GTCTGACA | 0.00461
AGTGAAAA | 0.183
CGTTCTAC | 0.00885
AATCTAGT | 0.214
ATTCATCA | 0.171
AAGGCCTC | -0.21
CGTTCTAG | -0.0499
CTACAAAC | 0.152
GAAAAATC | 0.381
CGGATTAG | -0.0597
TAGATTAA | 0.312
GCAGTCCA | -0.029
GGGAAGAA | 0.256
CAATAACA | 0.066
CAATTTCA | 0.0349
ATTATCCC | 0.321
AACCATAG | 0.0244
GATTTCGA | -0.0493
ACACCGTC | -0.0477
TAAATTTA | 0.289
ATAAGGAA | 0.0859

Sequence | PBM E-score
ATTCATCC | 0.349
ACATACAT | 0.226
AGGTCTGC | -0.104
GGCGACCC | -0.301
CAGGAAAA | 0.387
ATAATACA | 0.305
TAAAGGAA | 0.162
ATTAACTC | 0.291
ATTAATAG | 0.373
ATTTCCTC | 0.176
CCCGGAAA | 0.192
ACATAGCG | 0.0674
GACTCTAC | -0.261
CGATAAAC | -0.148
CGGGGCAC | -0.319
GATATATC | 0.226
CAATACTC | 0.193
AACTTATG | 0.223
CGATAAAA | 0.14
CGGATATA | 0.345
CGAAGAAA | 0.156
AGTTGTTA | 0.174
CGAGTGGC | -0.32
GAAATCTA | 0.116
ACCTACTC | -0.0816

Sequence | PBM E-score
CATTGAAC | 0.124
ATAATTCG | 0.294
ATTATATC | 0.256
AGTAGCAC | -0.0755
ACCGGCCA | -0.314
ACGAAAAT | 0.259
GAAAATTA | 0.331
AAATGTTA | 0.149
ATGTTAAA | 0.289
GATTTACA | 0.297
TATTGCAA | 0.246
CATTTACA | 0.197
ATTAATGC | 0.22
TCTGTCCA | -0.0429
GTTAATCA | 0.277
AACAAGGA | 0.12
GAAAACAA | 0.115
AAAATAGT | 0.225
GCATAATA | 0.198
AATGTCAA | 0.00312
ATAATCCC | 0.189
AGATCGAG | 0.0958
CTTATATC | 0.146
AAGTTAAC | 0.224
GCATGATA | 0.109

Sequence | PBM E-score
AACAAACG | 0.183
ACCATCTA | 0.0217
AAAGCTTG | 0.147
GTGTGTTA | 0.292
AGTGCTAC | -0.0555
ATAGCTTG | -0.0519
AATATAAA | 0.344
GTTAAGTA | 0.113
ATGATTCA | 0.127
TATTTTAA | 0.26
CGCACTAA | 0.0977
AGTAGTTG | 0.176
GAATAGTA | 0.183
CGGGAACA | 0.331
ATGTGCTA | 0.208
CTGGATTC | 0.00016
AAATTTAG | 0.278
ATAAAATG | 0.219
AGTAGCTG | 0.0396
CTGCAAAC | 0.0506
ACGGAACA | 0.298
TAATACTA | 0.362
AACAGTAA | 0.173
GATATTAC | 0.31
ACATATTG | 0.193

Sequence | PBM E-score
CCCGAGGC | -0.329
AAATAGAT | 0.289
TAATGGAA | 0.184
AGATCAAC | 0.0509
AAACGGAA | 0.341
ATTAAATG | 0.347
AGTATTGC | 0.169
ATACCATA | 0.297
AATTCCCA | 0.171
ACCTTCCG | -0.032
ATTATATA | 0.297
ATGAACTC | 0.0731
CGAAAATA | 0.23
AATTAAAA | 0.112
TCTGGGAA | -0.0142
CAGCCGTC | -0.0893
GGGTGAAA | 0.0993
GACTTATC | -0.152
GTTAATGA | 0.12
TCTAAGCA | -0.00029
CCAAAAAC | 0.132
ATTTTGTG | 0.291
GATGTTCA | -0.079
